An excerpt weighted towards active compounds, which were near 1.3% of everything screened.
NCF1 inh: blocks human p47phox regulatory protein of NADPH oxidases. p47phox/p22phox peptide binding, fluorescence polarization, 2 h. inhibition, % at 24.7 µM. hit rate 0.53% among 220,000. AID 1274
eIF4E-4G inh: inhibitors of eIF4E and eIF4G interaction in translation initiation | AID 782 | TR-FRET eIF4E-eIF4GI(517-606) binding, 2 h | inhibition, % at 21.7 µM | hit rate 0.37% among 220,000 | P63073+Q04637
SUMO HTRF inh: blocks human SUMOylation mediated by UBC9; P63279; HTRF SUMOylation assay, SAE1/SAE2 + UBC9, in vitro; inhibition, % at 35 µM; hit rate 0.36% among 290,000; in the data active means inhibition above about 50%, passing the limit was not always enough
14-3-3 Bad PPI: disrupts binding of bovine 14-3-3 zeta to phospho-Bad peptide; inhibition, % at 21.7 µM; TR-FRET 14-3-3zeta/Dy647-pBad peptide displacement, 1 h; AID 781; P63103; hit rate 0.71% among 220,000;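 active means inhibition above about 70%, limit read from the data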
Large screens that a line does not name were inactive; [ ] = another dose, or the depositor's remark.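 How the source made its calls, unless noted: active means inhibition above about 30% (limit read from the data); inactive means the rest.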

CC(C)N1C(=O)C(O)(C2COC(C)(C)CC2=O)c2ccccc21 (configuration not stated)	14-3-3 Bad PPI 71
CCCc1cc(=O)n2c([nH]c3ccccc32)c1C#N	NCF1 inh 48
CCOC(=O)c1ccc2[nH]c3c(c2c1)CCCC3O (configuration not stated)	NCF1 inh 48.4
COc1ccc(C(=O)Nc2ccc(/C(C)=N/NC(=O)c3ccncc3)cc2)cc1	none (no result: NCF1 inh, eIF4E-4G inh, 14-3-3 Bad PPI)
Cc1ccc(CSc2nnc(C)c(=O)[nH]2)cc1	NCF1 inh 67.1
CCc1ccc(OCc2nnc(SCCN3CCOCC3)n2C)cc1	14-3-3 Bad PPI 85.0
COc1ccc2c(c1)O[C@H](c1ccc3c(c1)OCO3)[C@@H](OC(=O)N[C@H](C)C1CCCCC1)C2=O	14-3-3 Bad PPI 92.4
O=C(Nc1ccc(N2CCCCC2)cc1)c1cccnc1Cl	NCF1 inh 57.1
CN(C)S(=O)(=O)c1cccc(NC(=O)CCc2c[nH]c3ccccc23)c1	none
Cc1ccccc1Nc1cccc2nonc12	SUMO HTRF inh 92
COCCNC(=O)CCC1CCN(Cc2ccc(-c3ccccc3)cc2)CC1	SUMO HTRF inh 80 (no result: NCF1 inh, eIF4E-4G inh, 14-3-3 Bad PPI)
CCN(CC(=O)N1CCN(Cc2ccccc2)CC1)S(=O)(=O)c1ccc(C)cc1	none (no result: NCF1 inh, eIF4E-4G inh, 14-3-3 Bad PPI)
CC(=O)Nc1ccc(SCC(=O)NCCc2ccc(F)cc2)cc1	none (no result: NCF1 inh, eIF4E-4G inh, 14-3-3 Bad PPI)
O=C(/C=C/c1ccc(O)c(O)c1)O[C@H](Cc1ccc(O)c(O)c1)C(=O)O	SUMO HTRF inh 69
CC1(C)N=C(c2cccc(F)c2)C(=O)N1	none
OCCN1CCN(C(c2cccs2)c2ccc3cccnc3c2O)CC1 (configuration not stated)	eIF4E-4G inh 45.7[fluorescence artefact?]
CC1CCC(C(C)C)C(OCC(O)CN2CCOCC2)C1 (configuration not stated)	none
CCOC(=O)c1ccc2[nH]c3c(c2c1)CCCC3	none (no result: NCF1 inh, eIF4E-4G inh, 14-3-3 Bad PPI)
CC1(C)C2CCC(C2)C1(C)NC(=O)CN1CCOCC1 (configuration not stated)	14-3-3 Bad PPI 74.4
O=C(NNc1cc(N2CCOCC2)nc(N2CCOCC2)n1)c1ccc([N+](=O)[O-])cc1	NCF1 inh 49 (no result: SUMO HTRF inh)
O=C(NNS(=O)(=O)c1ccccc1[N+](=O)[O-])c1ccc(F)cc1	none
Nc1nnc(CC(=O)N2CCCCC2)s1	eIF4E-4G inh 45.9
COC(=O)c1cc2c(C)c(C)c3ccccn3c-2c1C(=O)OC	none
Cc1c(N/N=C(\C#N)C(=O)c2ccc(Cl)cc2)c(=O)n(-c2ccccc2)n1C	none
O=C(O)/C=C/c1ccc(O)c(O)c1	none
COc1cc2c(-c3ccc(O)cc3)nc3c(c(C)nn3-c3ccccc3)c2cc1OC	NCF1 inh 34.1, eIF4E-4G inh 38.8 (no result: SUMO HTRF inh)
Cc1ccc(C)c2c1N(Cc1ccccc1)C(=O)C21OCCO1	none (no result: NCF1 inh, eIF4E-4G inh, 14-3-3 Bad PPI)
O=C(NC(=S)Nc1ccc(N2CCN(C(=O)c3ccccc3)CC2)cc1)c1cccs1	none
O=C(c1ccco1)N1CCN(C(c2ccc(F)cc2)c2nnnn2Cc2cccs2)CC1 (configuration not stated)	14-3-3 Bad PPI 89.8
O=C(CO/N=C/c1ccccc1OC(F)F)N1CCc2ccccc21	14-3-3 Bad PPI 84[fluorescence artefact?]
COc1ccc(NC(=O)C(=O)N/N=C\c2ccc(CNC(=O)C(=O)Nc3ccc(C)c(C)c3)o2)c(OC)c1	SUMO HTRF inh 58.0 (no result: NCF1 inh, eIF4E-4G inh, 14-3-3 Bad PPI)
CCOC(=O)c1c(C)[nH]c(C(=O)OCCOc2ccc(Cl)cc2)c1C	none
CCCCCCNc1nc(-c2ccc(OC)cc2)c(CCC(=O)O)s1	none
COc1ccc(C(=O)NCC(=O)N2CCc3ccccc3C2)cc1	NCF1 inh 78.7
COc1ccc(/C=C(\C#N)C(=O)OCC(=O)NCc2ccccc2Cl)cc1	SUMO HTRF inh 54.6 (no result: NCF1 inh)
COc1ccc(C(=O)c2ccc(CC(=O)O)s2)cc1	none
Cc1ccc(NC(=O)NC(=O)CN2C(=O)NC3(CCCCCCC3)C2=O)c(C)c1	14-3-3 Bad PPI 71.4
COc1ccc(NS(=O)(=O)c2cc(NC(=O)c3cccnc3Cl)ccc2N2CCCC2)cc1	NCF1 inh active
CCn1nc(C)c(Br)c1-c1nc(-c2cccc(C)c2)no1	none
CCC(=C(c1ccc(OC)cc1)c1ccc(OC)cc1)c1cn(CC(O)CN2CCN(C)CC2)c2ccccc12 (configuration not stated)	NCF1 inh 77.7, 14-3-3 Bad PPI 96.1[fluorescence artefact?]
CCN1CCN(C(=S)NCCc2ccccc2)CC1	14-3-3 Bad PPI 84.9
CCOC(=O)c1c(C)[nH]c(C(=O)COC(=O)c2ccc(O)cc2O)c1C	none
COC(=O)c1ccc(Oc2nc(NC(C)C)nc(NC(C)C)n2)cc1	eIF4E-4G inh 97.2
CCOC(=O)c1c(C)[nH]c(C(=O)COC(=O)c2ccc(O)cc2)c1C	14-3-3 Bad PPI 81.6
O=C(CN1C(=O)S/C(=C\c2ccc(Cl)cc2)C1=O)NNC(=O)c1ccccc1O	NCF1 inh 48.8, eIF4E-4G inh 32.6, 14-3-3 Bad PPI 76.7[fluorescence artefact?]
CC1(C)C(=O)OC(c2c(F)c(F)c(F)c(F)c2F)C2(CCCCC2)C1=O (configuration not stated)	none
CC1CN(Cc2nc3ccccc3c(=O)[nH]2)CC(C)O1 (configuration not stated)	none
Cc1ccc(C(c2nnnn2CC2CCCO2)N2CCN(C(=O)c3ccco3)CC2)cc1 (configuration not stated)	none
CC(C)CCn1nnnc1C(c1ccc(F)cc1)N1CCN(C(=O)c2ccco2)CC1 (configuration not stated)	14-3-3 Bad PPI 83.0
O=C(COc1ccc(Cl)cc1)N1CCN(C(=O)c2ccccc2F)CC1	none (no result: NCF1 inh, eIF4E-4G inh, 14-3-3 Bad PPI)
CC1(C)C2CCC(C2)C1(C)NC(=O)CN1CCCC1 (configuration not stated)	none (no result: NCF1 inh, eIF4E-4G inh, 14-3-3 Bad PPI)
Nc1nnc(CC(=O)Nc2ccccc2)s1	none
CCOC(=O)C1CCN(C(=O)CCS(=O)(=O)c2ccc3c(c2)n(C)c(=O)c(=O)n3C)CC1	none (no result: NCF1 inh, eIF4E-4G inh, 14-3-3 Bad PPI)
Cc1nn(-c2ccc(F)cc2)c2sc(C(=O)N3CCCCCC3)cc12	none
COc1ccccc1N(CC(=O)NCCc1ccccc1)C(=O)CCC(=O)Nc1cc(C)ccn1	none (no result: NCF1 inh, eIF4E-4G inh, 14-3-3 Bad PPI)
COc1ccc2cc([C@H](C)C(=O)N(C)Cc3ccccc3N3CCCC3)ccc2c1	none (no result: NCF1 inh, eIF4E-4G inh, 14-3-3 Bad PPI)
O=C(CCCc1nc2ccccc2s1)N1CCN(S(=O)(=O)c2cccs2)CC1	none
NC(=O)c1ccc(NC(=O)COC(=O)CCC(=O)c2ccc(Cl)cc2)cc1	none
O=C(c1ccco1)N1CCN(C(c2ccc(Cl)cc2)c2nnnn2CC2CCCO2)CC1 (configuration not stated)	14-3-3 Bad PPI 81.0
CC1(C)CC(=O)C(C2(O)C(=O)N(Cc3ccccc3)c3ccccc32)CO1 (configuration not stated)	none
CN1C(=O)N(C)C2(c3ccccc3)NC(=O)NC12c1ccccc1 (configuration not stated)	none
CCC(C(=O)NC(C)CCc1ccccc1)n1nc(C)n2c(cc3occc32)c1=O (configuration not stated)	none
COC(=O)c1sccc1NC(=S)N1CCC(C(N)=O)CC1	none

Compound activity (PubChem BioAssay)
